# Experimental data from PubChem BioAssay (NCATS).
# Values joined by “and” are separate entries in the source; they are usually repeats but may differ in a detail not shown here. Equal values may be shown once. Results filed as inconclusive are left out. A number with no mark means an inactive call. Active and inactive are the calls of the source. The call rests on the fitted dose curve; in most records, active means well fitted inhibition curve with a large enough effect; inconclusive means small, poorly fitted or top-dose-only effect; inactive means flat fitted curve, though single readings scatter.
# System: CP256
# Assay: qHTS profiling for inhibitors of Plasmodium falciparum proliferation (AID 504749); further: nearly all actives have a fitted effect of over 60% in size;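 on activity, negative = inhibition: 0% = DMSO vehicle and full inhibition = artemisinin control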
# Settings: P. falciparum in erythrocytes, SYBR Green DNA, 72 h; series mostly up to 28.7 µM; activity, negative = inhibition: at the top concentration
# Outline: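 SYBR Green fluorescence of parasite DNA, read after lysis and overnight dark incubation, measured growth over 72 h in erythrocyte culture at 0.3% parasitemia and 2.5% hematocrit. Data normalised to DMSO and 0.29 uM artemisinin, with plate-drift correction.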
# Potency means the concentration at half of the fitted maximal effect.
Structure (SMILES),"activity, negative = inhibition",Potency
CCC1(c2ccccc2)CCC(=O)NC1=O (stereo unspecified),1.69%,–
C[N+]1(CCC(C(N)=O)(c2ccccc2)c2ccccc2)CCCCC1,-7.83%,–
CCC(=O)O[C@H]1CC[C@H]2[C@@H]3CCC4=CC(=O)CC[C@]4(C)[C@H]3CC[C@]12C,2.4% [at 12.8 µM],–
OC(c1ccccc1)(c1ccccc1)C1CCNCC1,-0.906% [at 12.8 µM],–
CC(C)[N+](C)(CCC(C(N)=O)(c1ccccc1)c1ccccc1)C(C)C,13.7% [at 12.8 µM],–
Cc1ncc2n1-c1ccc(Cl)cc1C(c1ccccc1F)=NC2,2.6%,–
Cc1ccc(N=CN(C)C=Nc2ccc(C)cc2C)c(C)c1,7.68%,–
CC(C)NCC(O)c1ccc(N)c(C#N)c1 (stereo unspecified),5.15%,–
CNC(=O)Oc1cccc2ccccc12,-1.45%,–
CCNc1nc(Cl)nc(NCC)n1,0.697%,–
CC[n+]1c(-c2ccccc2)c2cc(N)ccc2c2ccc(N)cc21,–,31.6 nM (active) and 63.1 nM (active)
CCCCCCCCCCCC[N+](C)(C)CCOc1ccccc1,–,5.62 µM (active)
CCOC(=O)NC(O)C(Cl)(Cl)Cl (stereo unspecified),8.71%,–
CCN(Cc1ccc(Cl)nc1)/C(=C/[N+](=O)[O-])NC,-12.3%,–
C[C@H]1C(=O)O[C@@H]2CCN3CC=C(COC(=O)[C@](C)(O)[C@]1(C)O)[C@H]23,-0.647%,–
Oc1c(Br)cc(Br)cc1Br,5.08%,–

Structure (SMILES),"activity, negative = inhibition",Potency
C[C@]12CC[C@H]3[C@@H](CC=C4C[C@@H](O)CC[C@@]43C)[C@@H]1CC[C@@H]2O,0.767%,–
COP(=O)(OC)C(O)C(Cl)(Cl)Cl (stereo unspecified),-15%,–
CCN(CC)C(C)C(=O)c1ccccc1 (stereo unspecified),-7.27%,–
COP(=O)(OC)OC=C(Cl)Cl,-2.91%,–
CNC(=O)NC(O)C(Cl)(Cl)Cl (stereo unspecified),-16.6%,–
NC(=O)CN1CCCC1=O,5.84% [at 12.8 µM],–
CCC1(CC)C(=O)NC(=O)NC1=O,0.48%,–
O=c1n(Cl)c(=O)n(Cl)c(=O)n1Cl,-0.571%,–
CC(C)C(Br)C(=O)NC(N)=O (stereo unspecified),9.85%,–
CN(C)C(=S)SSC(=S)N(C)C,–,3.55 µM (active)
COP(=S)(OC)Oc1ccc(Sc2ccc(OP(=S)(OC)OC)cc2)cc1,3.07%,–
NCc1cccnc1,1.07%,–
COc1ccc(C(=O)N2CCCC2=O)cc1,-2.1%,–
c1ccc2nc(N3CCNCC3)ccc2c1,5.64%,–
CC(C)(C)OC(=O)c1ncn2c1[C@@H]1CCCN1C(=O)c1c(Br)cccc1-2,-6.79%,–
